Source: PubChem BioAssay

Assay: binders of probe aHhip on microarray, primary screen, stem cell growth factor project, biochemical, small-molecule microarray, fluorescence 635/667 (AID 1087);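 note: score merges spot fluorescence at 667nm with spot signal to noise ratio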
Conditions: higher = more signal
Compound `O=C1C2C=CC(C(O)c3ccc([N+](=O)[O-])cc3)N(Nc3ccccc3)C2C(=O)N1c1ccccc1` (stereo not given) has a composite z-score of 0.211. `CC(=O)NCCCC[C@@H]1NC(=O)[C@H]2C[C@@H](C(=O)NCCCCCC[N+](C)(C)C)[C@@H](c3ccc(O)cc3)N2C1=O` gave a composite z-score of -0.199. For `CCCC[C@H]1OB(O)C[C@H]2C1=C(COC)C[C@H]1C(=O)C=CC(=O)[C@H]12`, the composite z-score was 0.206. `C[C@@H](OCc1ccccc1)C1NC(=O)[C@@]23C(=O)N[C@@H](Cc4ccccc4)C2[C@H](C)[C@@]2(C)O[C@H]2C3/C=C/C/C=C\CNC(=O)[C@H](Cc2ccccc2)NC1=O` (stereo not given in full) showed a composite z-score of 0.103. In the case of `C=CCC(OC(C)=O)[C@@H]1[C@@H](N(Cc2ccc(-c3cccc(C(F)(F)F)c3)o2)C(=O)c2cccc3ccccc23)c2cc(OCCCO)ccc2N1C(=O)c1ccc2ccccc2c1` (stereo not given in full), the composite z-score was -0.15. In the case of `COCCn1c(C(=O)N2CCCC2)cc2c1C[C@H]1CN(C(=O)c3ccccc3)[C@@](Cc3ccccc3)(C(=O)OC)[C@@H]21`, the composite z-score was 0.688. `C=CC[C@@]12N=C(c3ccc(OCCCO)cc3)O[C@@H]1c1ccccc1N(Cc1ccccc1)C2=O` gave a composite z-score of 0.145. In the case of `C[C@]1(C(=O)NCC(F)(F)F)c2ccccc2C(=O)N(Cc2ccc(OC(F)(F)F)cc2)[C@H]1c1ccc(CO)cc1`, the composite z-score was -0.0645. In the case of `O=C1N(CCS(=O)(=O)c2ccccc2)c2ccccc2[C@@H]2OC(c3ccc(OCCCO)cc3)=N[C@]12CCS(=O)(=O)c1ccccc1`, the composite z-score was 0.0053. With `CN(C)CCCC[C@@H]1NC(=O)[C@@H]2C[C@H](C(=O)NCCCCCCNC(=O)CS)[C@H](c3cccc(OCCO)c3)N2C1=O` the composite z-score was 0.0373. In the case of `[N-]=[N+]=Nc1ccccc1[C@@H]1OC(c2ccc(OCCCO)cc2)=N[C@]1(Cc1ccccc1)C(N)=O`, the composite z-score was -0.0994. `C=CC[C@]1(C(=O)N(C)C)COC(c2ccc(OCCCO)cc2)=N1` showed a composite z-score of 0.0373. In the case of `O=C1O[C@@H](c2ccccc2)[C@@H](c2ccccc2)N2[C@@H](c3ccc(O)cc3)[C@]3(C(=O)Nc4ccc(C#CC5=CCCCC5)cc43)[C@@H](C(=O)N3CCCCCCC3)[C@H]12`, the composite z-score was 0.271. In the case of `CCCCC(=C=CC[C@@H](O)c1cccc(OCCO)c1)C[C@@H](O)COCc1ccccc1`, the composite z-score was 0.0053. `[N-]=[N+]=NCc1ccccc1C[C@]1(C(=O)O)COC(c2ccc(OCCCO)cc2)=N1` showed a composite z-score of 0.2. Work on `COC(=O)[C@]1(CO)N=C(c2ccc(OCCCO)cc2)O[C@@H]1c1ccccc1CN=[N+]=[N-]` yielded a composite z-score of -0.286. Work on `COc1ccc(NN2C(C(O)c3cc(C(F)(F)F)cc(C(F)(F)F)c3)C=CC3C(=O)N(C4CCCCC4)C(=O)C32)cc1` (stereo not given) yielded a composite z-score of 1.67. `CN(C)CCCC[C@@H]1NC(=O)[C@H]2C[C@@H](C(=O)NCc3ccc(F)cc3)[C@@H](c3ccc(O)cc3)N2C1=O` gave a composite z-score of 0.028. In the case of `CCCC=C(CCC)[C@@H](NC(=O)c1ccccc1)c1ccc(C(=O)OC)cc1`, the composite z-score was 1.09. Work on `C=CCC(OC(C)=O)[C@@H]1[C@@H](N(Cc2cccc3ccccc23)C(=O)c2cccc3ccccc23)c2cc(OCCCO)ccc2N1C(=O)Cc1ccc2ccccc2c1` (stereo not given in full) yielded a composite z-score of -0.166. Compound `C=C(COC)/C(=C/C[C@@H](OC(C)=O)c1ccccc1OCCO)c1cc(C(=O)OC)ccc1OC` has a composite z-score of -0.374. In the case of `CO[C@H]1O[C@H](CO)[C@@H](OC(=O)Nc2ccc(C(F)(F)F)cc2)[C@H](OC(=O)Nc2ccccc2-c2ccccc2)[C@@H]1OC(=O)Nc1ccccc1-c1ccccc1`, the composite z-score was -0.146. Work on `CCOC(=O)C[C@H]1[C@H](OC(=O)c2ccc(-c3ccccc3)cc2)[C@@H](NC(=O)CC(C)C)c2cc(OCCCO)ccc2N1C(=O)Cc1ccc(OC)cc1` yielded a composite z-score of 0.77. For `CCOC(=O)C[C@H]1[C@H](OC(=O)c2cc3ccccc3oc2=O)[C@@H](NC(=O)C2CCCCC2)c2cc(OCCCO)ccc2N1C(=O)Cc1ccc(OC)cc1`, the composite z-score was -0.201. In the case of `N#Cc1ccc(C(O)C2C=CC3C(=O)NC(=O)C3N2Nc2ccccn2)cc1` (stereo not given), the composite z-score was 0.113. `O=C1C2C=CC(C(O)c3cccs3)N(Nc3ccccc3)C2C(=O)N1c1ccccc1` (stereo not given) gave a composite z-score of -0.0237. For `COC(=O)[C@@]1(Cc2ccc(OC)cc2)[C@H]2c3cc(C(=O)N4CCCC4)n(CCc4ccc(OC)c(Br)c4)c3C[C@H]2CN1C(=O)c1ccccc1`, the composite z-score was 0.21. Compound `CO[C@H]1O[C@H](CO)[C@@H](OC(=O)Nc2ccc(C(F)(F)F)cc2)[C@H](OC(=O)Nc2ccccc2-c2ccccc2)[C@H]1OC(=O)Nc1ccccc1-c1ccccc1` has a composite z-score of -0.0645. Compound `CCOC(=O)C1=C(C(=O)OCC)N(S(=O)(=O)CC[Si](C)(C)C)[C@H](c2ccccc2)CC1` has a composite z-score of 0.0623. Compound `CC(C)C(=C=CC[C@@H](O)c1ccccc1OCCO)C[C@@H](O)c1cc(Cl)cc(Cl)c1O` has a composite z-score of -0.0296. Work on `COc1ccc(C#Cc2ccc3c(c2)[C@]2(C(=O)N3)[C@H](C(=O)Nc3nc4ccccc4s3)[C@H]3C(=O)O[C@H](c4ccccc4)[C@H](c4ccccc4)N3[C@@H]2c2ccc(OCCO)cc2)cc1` yielded a composite z-score of -0.216. Work on `CC(=O)n1cc(C(O)C2C=CC3C(=O)N(c4ccccc4)C(=O)C3N2Nc2ccccc2F)c2ccccc21` (stereo not given) yielded a composite z-score of 0.0505. `COCCOC(=O)N1C(=O)[C@@]2(c3cc(C#CC4(O)CCCCCC4)ccc31)[C@H](c1ccc(OCCO)cc1)N1[C@H](c3ccccc3)[C@H](c3ccccc3)OC(=O)[C@H]1[C@@H]2C(N)=O` showed a composite z-score of -0.0645. Work on `COc1cc2c(cc1O)C(c1ccc(CN3CCCC3)cc1)N(Cc1ccc([N+](=O)[O-])o1)CC2` (stereo not given) yielded a composite z-score of -0.354. `COc1ccc(CCNC(=O)[C@@]2(C)c3ccccc3C(=O)N(Cc3cc(C(F)(F)F)cc(C(F)(F)F)c3)[C@H]2c2ccc(CO)cc2)cc1` showed a composite z-score of 1.69.
